KB-3-1 tox – kills parental KB-3-1 adenocarcinoma cells. hit rate 1.4% among 400,000. KB-3-1 viability, CellTiter-Glo ATP luminescence, 72 h. Potency, µM (series often up to 46.1 µM), hits mostly cytotoxic. AID 1347075; note: % is set by controls: 0 for no effect and ±100 for the full control effect; nearly all actives have a fitted effect of over 60% in size
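Parental KB-3-1 viability, qHTS format: 72 h compound exposure, 37 °C; CellTiter-Glo; media-only wells and DMSO plates as controls; concentration-effect fits on corrected data.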
HT1080 IDH1KD tx – kills HT-1080 cells with IDH1 knockdown. Potency, µM (top dose mostly 46.1 µM), for the others: at the highest dose activity, negative = toxicity, hits mostly cytotoxic. hit rate 2% among 360,000. AID 686971. HT-1080 IDH1 knockdown viability, ATP luminescence, 48 h;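 note: 0% = DMSO wells and -100% = cell-free medium wells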
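After a 2 h attachment period, IDH1KD HT-1080 cells took pin-transferred compound for 48 h at 37 °C; ATP-based luminescence after 10 min room-temperature reagent incubation reported viability.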
SW480 rerep – induces DNA re-replication in SW480 colon adenocarcinoma cells | SW480 DNA re-replication, Hoechst DNA content imaging, 48 h | Potency, µM (top dose mostly 46.1 µM), for inactives: top-dose re-replication activation, actives largely listed as activators | hit rate 1.8% among 340,000 | AID 624297; note: % of control where 0% means no effect; nearly all actives have a fitted effect of over 55% in size
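Per well, 250 cells were exposed to pinned compound for 48 hr. Nuclear DNA was visualised with Hoechst (40 min, 37 C) and total object intensity recorded by fluorescence scanning.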
MCF10A rereplic – inducers of DNA re-replication in MCF 10A breast cells; MCF 10A DNA re-replication, Hoechst nuclear intensity, 48 h; Potency, µM (doses to about 46.1 µM), inactives show top-dose activity, positive = re-replication, most hits filed as activators; hit rate 2.9% among 350,000; AID 624296; note: % of control where 0% means no effect; nearly all actives have a fitted effect of over 50% in size
KB-V1 MDR tox – kills drug-selected multidrug resistant KB-V1 cells; AID 1347076; hit rate 3.4% among 400,000; KB-V1 MDR cells viability, CellTiter-Glo, 72 h; Potency, µM (series often up to 46.1 µM), hits mostly cytotoxic; note: % is set by controls: 0 for no effect and ±100 for the full control effect; nearly all actives have a fitted effect of over 60% in size
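KB-V1 MDR subline cells in DMEM (phenol-red free, 10% FBS) exposed to compounds in qHTS concentration series for 72 h at 37 degrees C. Viability read by CellTiter-Glo luminescence; concentration-effect curves fitted after normalization and correction.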
HT1080NT lethal – kills 2HG-producing HT-1080-NT fibrosarcoma cells. HT-1080-NT fibrosarcoma viability, CellTiter-Glo ATP luminescence, 48 h. Potency, µM (titrated, usually from 46.1 µM), for the others: at the highest dose activity, negative = less viability, actives largely listed as cytotoxic. hit rate 1.6% among 360,000;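 note: NT is the 2HG producing partner of a matched IDH1 knockdown line; 0% = DMSO-treated cells and -100% = media-only wells without cells; nearly all actives have a fitted effect of over 55% in size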
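A 48-hour cytotoxicity screen used HT-1080-NT cells plated 2 hours before compound delivery. ATP-based CellTiter-Glo luminescence measured viability, normalized to DMSO and no-cell controls.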
Active calls of the source: *; i = inactive; ? = inconclusive; · = not tested or not shown; [ ] = another dose, or the depositor's remark. Sampled rows, rich in hits. Any-hit rate of the full collection: about 8%. Calls come from the whole dose curve; as a rule, active = well fitted curve in the direction sought with a large enough effect; inconclusive = small, poorly fitted or top-dose-only effect, or another doubt; inactive = no such curve, though single readings can be large; an effect the other way counts as inactive or inconclusive. Potency is the fitted concentration of half-maximal effect.

SMILES	KB-3-1 tox	HT1080 IDH1KD tx	SW480 rerep	MCF10A rereplic	KB-V1 MDR tox	HT1080NT lethal
COC(=O)c1c(NC(=S)NN2CCOCC2)sc2c1CCCC2	i	10.5%	0.4%	11.2%	i	-0.3%
CCc1ccccc1N1C(=O)N(C)c2ccccc2S1(=O)=O	i	·	·	·	i	·
Cc1ccc(CNC(=O)c2cc(-c3ccc(Cl)cc3)on2)cc1	i	·	·	·	i	·
CCC1CSC(Nc2ccc(C(=O)/C=C/c3ccc(Br)cc3)cc2)=N1 (stereo not given)	i	18.4µM*	?	16.4µM*	?	?
CC1=NN(c2ccccc2)C(=O)/C1=C\c1ccc(Oc2ccc([N+](=O)[O-])cc2[N+](=O)[O-])cc1	i	10.3µM*	14.4%	?	i	20.6µM*
CC1CCN(C(=O)COC(=O)c2cc([N+](=O)[O-])ccc2N2CCOCC2)CC1	i	9.4%	-12.1%	0.0%	?	-0.5%
O=C(CCN1C(=O)S/C(=C\c2ccccc2)C1=O)N1CCCCC1	i	-0.9%	2.7%	13.8%	i	-0.3%
CCCCn1nc(C(=O)NCC(=O)Nc2c(C)cccc2C)c2ccccc2c1=O	i	11.6%	-8.1%	-6.1%	1.64µM*	-2.9%
CCc1c(-c2ccccc2OC)ncn1Cc1cccc(-c2ccccc2)c1	13µM*	8.2µM*	·	·	?	14.6µM*
Cc1c(C)c2ccc(OCC(=O)N3CC[C@@]4(O)CCCC[C@H]4C3)c(C)c2oc1=O	i	0.3%	-5.3%	0.7%	i	-1.6%
COc1ccc(N2C(=O)C3C(C2=O)C(C(=O)c2ccc(Cl)cc2)N2CCCC32)cc1 (stereo not given)	i	18.4µM*	8.2µM*	14.6µM*	i	13µM*
CCc1nnc(NS(=O)(=O)c2ccc(NC(=S)NC(=O)c3ccc(OC)c(OC)c3)cc2)s1	i	5.4%	18.4µM*	?	i	3.2%
Cc1ccc(Cl)cc1N1CCN(C(=O)CN2C(=O)COc3ccc(S(=O)(=O)N4CCC(C)CC4)cc32)CC1	i	·	·	·	?	·
COc1cc2c(cc1/C=C/C(=O)O)OC(C)C2 (stereo not given)	i	0.9%	-9.3%	-0.5%	i	9.2%
Cc1ccc(C2CC2C(=O)NNC(=S)Nc2ccc(Cl)cc2)cc1 (stereo not given)	i	-0.8%	-11.7%	10.6%	i	-1.1%
Cc1ccc(C2=NN(C(=O)c3cccs3)C(c3ccccc3O)C2)cc1 (stereo not given)	i	12.4%	?	20.6µM*	i	8.3%
Cc1ccc2oc(C(=O)NCC3CCOCC3)c(C)c2c1	i	12.7%	-22.7%	-5.7%	i	19.0%
Cc1cc(/C=C2\C(=N)N3N=CSC3=NC2=O)c(C)n1Cc1ccccc1	i	0.2%	-10.2%	29.1µM*	i	-0.6%
N/C(Cc1ccc([N+](=O)[O-])cc1)=N\OC(=O)C(c1ccccc1)c1ccccc1	i	?	-3.5%	6.4%	i	17.8µM*
CN(CC(=O)Nc1ccccc1Cl)C(=O)c1cccc(S(=O)(=O)N2CCN(Cc3ccccc3)CC2)c1	i	-6.4%	9.6%	?	?	20.6µM*
COc1ccccc1N1CCN(C(=O)CN(c2ccccc2OC)S(=O)(=O)c2ccccc2)CC1	i	-9.1%	2.6%	13.7%	23.1µM*	-0.7%
CC(C)Nc1nc(NCc2ccccc2)c2sccc2n1	?	?	·	·	?	23.1µM*
N#CC1CC(c2ccccc2)Nc2cc(Cl)ccc2N1 (stereo not given)	?	?	13µM*	?	i	?
O=C(CCN1C(=O)c2cccc3cccc(c23)C1=O)NCc1ccco1	i	-3.1%	-18.1%	?	i	-9.5%
CCN(CC)CC(=O)Nc1ccc(/C(C)=N/NC2=NCCN2)cc1	i	-0.5%	18.4µM*	23.1µM*	i	-19.5%
SMILES	KB-3-1 tox	HT1080 IDH1KD tx	SW480 rerep	MCF10A rereplic	KB-V1 MDR tox	HT1080NT lethal
Cc1cccc(-n2nc(C)c(C(=O)N3CCN(c4ccccc4)CC3)c2-n2cccc2)c1	i	·	·	·	i	·
O=C(c1cccc(S(=O)(=O)N2CCOCC2)c1)N1CCN(c2ccccc2)CC1	i	11.2%	-4.5%	-1.1%	18.4µM*	5.6%
Cc1nnc(OCc2nc3ccccc3n2C)c2ccccc12	?	1.3%	0.6%	-8.8%	9.2µM*	-2.3%
CCOC(=O)N1CCN(C(=O)c2cn(CC)c3ccc(S(=O)(=O)N4CC(C)CC(C)C4)cc3c2=O)CC1 (stereo not given)	i	6.9%	-32.8%	2.31µM*	i	5.7%
O=C(c1cccs1)N1CCN(c2cccc(Cl)c2)CC1	i	-0.3%	-11.3%	-1.2%	i	1.3%
Cc1ccc2nc(-c3ccc(NC(=O)CCS(=O)(=O)c4ccccc4)cc3)sc2c1	i	-3.3%	?	23.8%	i	-20.7%
O=C(Cc1cccs1)Nc1ccc(Cl)c(S(=O)(=O)N2CCOCC2)c1	i	-3.6%	5.8µM*	-15.1%	?	?
COc1cc(/C=C2/SC(=O)NC2=O)ccc1Oc1ccc([N+](=O)[O-])cc1[N+](=O)[O-]	i	-22.5%	13µM*	?	i	-18.5%
CCOC(=O)N1CCN(C(=O)CN(c2cccc(C)c2)S(=O)(=O)c2ccccc2)CC1	i	9.1%	-3.8%	0.5%	2.91µM*	10.7%
CCCn1c2c(c(O)c(C(=O)Nc3ccccc3)c1=O)CCCC2	i	-0.8%	-2.7%	25.8%	14.6µM*	0.1%
COc1ccc(-c2cnc(C(O)c3ccc(OC)c(F)c3)[nH]2)cc1 (stereo not given)	i	26.7%	·	·	i	4.7%
